The results in this text go back to PubChem BioAssay AID463173 (ICCB-Longwood Screening Facility, Harvard Medical School, 2010).

The whole screen tested about 52,000 compounds, of which about 4,300 (8.3%) were called active. The sample holds actives, similar compounds and a random draw of the others, so the mix is not that of the screen. No stated cut-off is given here; in the data, active means survival mostly below about 52% (no sharp cut-off); inactive means mostly above about 56%.

The subject of the assay is DeltatarO mutant. As to the kind of experiment: growth inhibition of S. aureus wild type versus tarO mutant, primary screen, teichoic acid synthesis inhibitors, RN4220, OD600 (AID 463173). Particulars: OD600, 18 h, stronger effect = lower value, screened at 18.75 µg/mL (by protocol).
`O=C(NCCc1ccc(Cl)cc1)c1cc(-c2ccc(Cl)cc2)n[nH]1`: the survival was 68% (inactive).

As for `COc1ccc(N2CCN(C(=O)CCc3c(C)nc4cc(-c5ccc(Cl)cc5)nn4c3C)CC2)cc1`, the survival is 116% (inactive). In the case of `CNc1ccc(-c2nc(-c3ccncc3)no2)cc1[N+](=O)[O-]`, the survival was 108% (inactive). With `CCOc1ccc(C(=O)Nc2cccc(-c3nc4cc(Cl)cc(Cl)c4o3)c2)cc1` the figure was 84% (inactive); with `CCc1cccc(NC(=O)c2ccc3c(=O)n4nc(Nc5ccccc5OC)sc4nc3c2)c1`, 74% (inactive). Regarding `Cc1cc(O)c(C(c2ccc(F)cc2)N2CCCCC2)c(=O)n1Cc1ccco1` (stereo unspecified), the survival was 75% (inactive). In the case of `CC(C(=O)O)N1CCCC1` (stereo unspecified) it was 94% (inactive). In the case of `Cc1cc(N2CCN(c3ccc(F)cc3)CC2)n2nc(-c3ccc(Cl)cc3)nc2n1` it was 49% (inactive); in that of `Cc1cc(C)c(Cn2c(=O)n(CCC(=O)NCc3ccc4c(c3)OCO4)c(=O)c3ccccc32)c(C)c1`, 108% (inactive); in that of `Cc1ccc2c(c1)cc1c(=O)n(Cc3cccc(Cl)c3)nc(C)n12`, 89% (inactive). For the compound `COc1cccc(Cn2cc(S(=O)(=O)c3ccc(C)cc3)c(=O)c3cc4c(cc32)OCO4)c1`, the survival is 67% (inactive). For the compound `Cc1ccccc1-c1nnc(CN2CCN(c3cc(Cl)ccc3C)CC2)o1`, the survival was 74% (inactive). `CC(C)c1cnc2c(c1SCC(=O)N1CCCCC1)c(=O)n(C)c(=O)n2C`: the survival was 107% (inactive). In the case of `CN(C)c1ccc(CNS(=O)(=O)c2csc(C(N)=O)c2)cc1` it was 60% (inactive); in that of `CCc1ccc(S(=O)(=O)c2nnn3c2nc(N2CCCC(C)C2)c2cc(Cl)ccc23)cc1` (stereo unspecified), 63% (inactive); in that of `Cc1ccccc1NC(=O)c1ccc(N(Cc2ccccc2)S(C)(=O)=O)cc1`, 66% (inactive).

Take `Cc1ccc(Cl)cc1N1CCN(C(=O)CCC(=O)Nc2ccc3nc(N4CCC(C)CC4)cc(C)c3c2)CC1`: the survival is 52% (inactive). For `CCn1c2ccccc2c2cc(CN3CCN(Cc4ccccc4F)CC3)ccc21`, the survival is 7% (active). In the case of `CCN(C(=O)Cc1c(C(=O)O)[nH]c2ccccc12)c1ccc(OC)cc1` it was 65% (inactive). As for `CC(=O)Nc1ccc(N(C(=O)Cn2nnc3ccccc32)C(C(=O)NCc2ccccc2)c2ccc(C)cc2)cc1` (stereo unspecified), the survival is 38% (active). In the case of `O=C(O)c1ccc(-c2cccc(Cl)c2)o1`, the survival is 67% (inactive). Consider `COc1ccc(S(=O)(=O)N2CCN(Cc3nc4ccc(C)cc4o3)CC2)cc1OC`, for which the survival was 84% (inactive). With `CCOC(=O)N1CCC(NC(=O)c2cnn(-c3ccc(C)cc3)c2-n2cccc2)CC1`, the survival is 69% (inactive).

For the compound `Cc1ccc(C)c(NS(=O)(=O)c2ccc3c4c(cccc24)C(=O)N3)c1`, the survival was 52% (active). Regarding `CCOc1ccc(NC(=O)COc2ccc(S(=O)(=O)NC3CCCCC3)cc2)cc1`, the survival was 62% (inactive). For the compound `CSc1oc(-c2ccc(F)cc2)nc1S(=O)(=O)c1ccc(Br)cc1`, the survival is 41% (active).
